Experimental data as given in paper PMC4336329 (PLoS ONE, 2015).
Out of some 310,000 compounds screened, about 14,000 (4.5%) showed an effect of 50% or more. Effects have a minus sign here. This is one part of a sample in which strong results are shown more often than they occur.

Target: human ether-à-go-go-related gene (hERG) potassium channel (human, UniProt Q12809)
Assay: primary screen, population patch clamp on CHO cells stably expressing hERG; higher = less effect of the substance
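Also: peak tail current of the secondary pulse compared with the same well before compound.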

human ether-à-go-go-related gene (hERG) potassium channel, sequence (Q12809 whole entry, looked up): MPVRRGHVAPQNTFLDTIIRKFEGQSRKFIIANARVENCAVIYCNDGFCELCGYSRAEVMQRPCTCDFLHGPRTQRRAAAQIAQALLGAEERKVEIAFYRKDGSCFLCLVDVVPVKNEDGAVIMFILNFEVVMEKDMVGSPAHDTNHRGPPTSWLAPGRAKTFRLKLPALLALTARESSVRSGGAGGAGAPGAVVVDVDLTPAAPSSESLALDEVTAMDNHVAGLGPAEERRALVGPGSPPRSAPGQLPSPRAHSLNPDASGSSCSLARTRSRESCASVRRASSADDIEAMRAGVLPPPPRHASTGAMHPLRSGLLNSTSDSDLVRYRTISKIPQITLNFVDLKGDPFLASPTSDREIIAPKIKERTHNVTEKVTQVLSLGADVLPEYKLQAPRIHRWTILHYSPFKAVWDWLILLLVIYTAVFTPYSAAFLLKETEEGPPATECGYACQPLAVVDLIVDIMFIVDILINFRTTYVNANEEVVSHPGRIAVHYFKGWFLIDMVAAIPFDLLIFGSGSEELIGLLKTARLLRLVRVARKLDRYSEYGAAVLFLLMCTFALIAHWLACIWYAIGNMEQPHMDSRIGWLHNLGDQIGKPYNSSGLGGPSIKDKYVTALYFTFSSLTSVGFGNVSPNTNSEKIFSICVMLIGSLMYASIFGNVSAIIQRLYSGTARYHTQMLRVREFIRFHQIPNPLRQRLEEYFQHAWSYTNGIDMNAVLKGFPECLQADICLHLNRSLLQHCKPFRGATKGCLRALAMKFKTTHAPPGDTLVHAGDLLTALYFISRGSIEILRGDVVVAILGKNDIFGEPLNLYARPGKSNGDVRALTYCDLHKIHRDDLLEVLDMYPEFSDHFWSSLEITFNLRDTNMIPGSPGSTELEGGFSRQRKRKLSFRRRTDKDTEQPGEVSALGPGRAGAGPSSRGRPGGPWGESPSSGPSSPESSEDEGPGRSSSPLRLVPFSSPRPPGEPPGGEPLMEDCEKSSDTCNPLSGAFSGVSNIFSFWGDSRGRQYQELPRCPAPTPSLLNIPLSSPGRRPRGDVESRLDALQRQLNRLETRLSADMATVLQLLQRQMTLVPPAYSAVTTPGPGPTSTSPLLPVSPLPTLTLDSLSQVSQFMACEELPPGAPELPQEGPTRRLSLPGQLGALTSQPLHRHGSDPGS

In order of falling “hERG current change (%, negative = inhibition) at 10uM” value:
1. Cc1nn(C)c(N)c1-c1ccccc1  25.4%
2. CCOc1ccc(NC(=O)c2ccc3c(=O)n4c(nc3c2)CCCCC4)cc1  19.5%
3. CN(C)S(=O)(=O)c1cc(NC(=O)CN2CCOCC2)ccc1Cl  17.7%
4. O=C(CNC(=O)c1ccco1)OCC(=O)c1ccc([N+](=O)[O-])cc1  11.9%
5. Cc1ccccc1N(C(=O)c1csnn1)C(C(=O)NC1CCCCC1)c1ccncc1 (stereo not shown)  10.7%
6. CCCn1c2ccccc2c2cnn(CC(=O)NC3CCC(C)CC3)c(=O)c21 (stereo not shown)  9.11%
7. CCc1ccc(C(=O)NNC(=O)c2ccc3c(=O)n4c(nc3c2)CCC4)cc1  5.5%
8. Cc1oc2cc(O)cc(O)c2c(=O)c1-c1ccc2c(c1)OCCCO2  3.88%
9. CCCn1c2ccccc2c2cnn(CC(=O)NC3CCCCC3)c(=O)c21  2.23%
10. Cc1cc(C)n(-c2ccc(C(F)(F)F)cc2[N+](=O)[O-])n1  1.78%
11. O=C(NC1CCCCCCC1)C1CCN(S(=O)(=O)N2CCCC2)CC1  -2.62%
12. COc1ccc(NC(=O)c2sc3nc(C)nc(N4CCN(c5ccccn5)CC4)c3c2C)cc1Cl  -3.04%
13. Cc1ccccc1Cn1c2ccccc2c2cnn(CC(=O)NCCCN3CCN(C)CC3)c(=O)c21  -3.23%
14. CC(=O)c1ccc(NC(=O)c2ccc3c(=O)n4c(nc3c2)CCCCC4)cc1  -5.23%
15. CCc1noc(C)c1C(=O)OCC(=O)c1ccc(OC)c(OC)c1  -5.3%
16. CCN(CC)C(=O)c1cccc(NC(=O)c2ccc3c(=O)n4c(nc3c2)CCC4)c1  -10.7%
17. O=C(Cn1ncc2c3ccccc3n(Cc3ccccc3)c2c1=O)NCCCN1CCCC1=O  -29.8%
18. O=C(Nc1ccc(Cl)cc1)c1ccc2c(=O)n3c(nc2c1)CCCCC3  -32.5%
19. O=C(Cn1ncc2c3ccccc3n(Cc3ccc(Cl)cc3)c2c1=O)NCCCN1CCCC1=O  -34.5%
20. COc1ccc(NC(=O)c2ccc3c(=O)n4c(nc3c2)CCCCC4)cc1  -40%
21. CCOC(=O)c1ccccc1NC(=O)c1ccc2c(=O)n3c(nc2c1)CCCCC3  -41.3%
22. CCc1ccc(NC(=O)c2ccc3c(=O)n4c(nc3c2)CCCCC4)cc1  -46.8%
23. Cc1ccc(C)c(Cn2c3ccccc3c3cnn(CC(=O)NCCCN4CCOCC4)c(=O)c32)c1  -49.7%
24. O=C(Nc1ccc(F)cc1)c1ccc2c(=O)n3c(nc2c1)CCCCC3  -51.8%
25. CCCn1c2ccccc2c2cnn(CC(=O)NCCCN3CCCCC3)c(=O)c21  -53.4%
26. CCCn1c2ccccc2c2cnn(CC(=O)NC3CCN(Cc4ccccc4)CC3)c(=O)c21  -55.1%
27. CCOc1ccccc1NC(=O)c1ccc2c(=O)n3c(nc2c1)CCCCC3  -58.6%
28. Cc1ccc(C)c(Cn2c3ccccc3c3cnn(CC(=O)NCCCN4CCCCC4)c(=O)c32)c1  -71.9%
29. O=C(Cn1ncc2c3ccccc3n(Cc3ccccc3)c2c1=O)NCCCN1CCCC1  -72.5%
30. CC(=O)c1cccc(NC(=O)c2ccc3c(=O)n4c(nc3c2)CCCCC4)c1  -75.5%
31. CCc1cccc(NC(=O)c2ccc3c(=O)n4c(nc3c2)CCCCC4)c1  -76.6%
